Source: PubChem BioAssay (several laboratories)
Mcl1-Noxa inh = Mcl-1/Noxa binding inhibitors, primary screen, biochemical, TR-FRET, 1536-well; Induced myeloid leukemia cell differentiation protein Mcl-1 (Homo sapiens), Q07820; TR-FRET Mcl-1/Noxa peptide binding, 2 h; inhibition, % at 21.7 µM; hit rate 1.5% among 220,000;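 active = compounds that cut the protein-peptide binding signal by more than 50% relative to plate controls in a single-dose test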;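 also: His-tagged Mcl-1 with rhodamine Noxa BH3 peptide and terbium anti-His antibody; 0% = Mcl-1 plus Noxa peptide wells and 100% = peptide-only wells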
Target sequence (Q07820 whole entry, looked up): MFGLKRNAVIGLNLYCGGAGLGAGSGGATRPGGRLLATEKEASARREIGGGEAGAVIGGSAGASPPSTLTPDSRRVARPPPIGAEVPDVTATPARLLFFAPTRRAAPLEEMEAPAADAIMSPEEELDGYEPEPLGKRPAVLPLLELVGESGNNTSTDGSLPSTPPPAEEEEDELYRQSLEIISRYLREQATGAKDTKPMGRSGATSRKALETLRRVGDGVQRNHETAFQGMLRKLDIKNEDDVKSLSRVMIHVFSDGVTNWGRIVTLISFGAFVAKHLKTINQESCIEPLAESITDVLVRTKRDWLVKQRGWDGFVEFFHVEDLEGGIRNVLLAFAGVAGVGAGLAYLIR
Mcl-1 Bim block = inhibitors of Bim peptide binding to Mcl-1, primary screen, biochemical, bead-based flow cytometry, multiplex; Induced myeloid leukemia cell differentiation protein Mcl-1 (Homo sapiens), Q07820; Bim peptide-Mcl-1 binding; inhibition, % at 10 µM; hit rate 0.1% among 190,000; in the data active = inhibition above about 40%;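 also: 0% = no compound tracer wells and 100% = peptide blocker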
Bcl-xL primary = inhibitors of human Bcl-xL, primary screen, biochemical, fluorescence polarization, HTS. hit rate 0.7% among 320,000. GST-Bcl-xL / FITC-Bim BH3 peptide fluorescence polarization. inhibition, % at 10.9 µM. Bcl-2-like protein 1 (Homo sapiens), Q07817;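 active = inhibition above the mean of all tested compounds plus 3 SD, cutoff set per campaign, cut at about 30% in these data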;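 also: 0% = DMSO wells and 100% = unlabeled Bim-BH3 peptide competitor; inhibitors lower millipolarization by displacing the labeled peptide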
Target sequence (Q07817 whole entry, looked up): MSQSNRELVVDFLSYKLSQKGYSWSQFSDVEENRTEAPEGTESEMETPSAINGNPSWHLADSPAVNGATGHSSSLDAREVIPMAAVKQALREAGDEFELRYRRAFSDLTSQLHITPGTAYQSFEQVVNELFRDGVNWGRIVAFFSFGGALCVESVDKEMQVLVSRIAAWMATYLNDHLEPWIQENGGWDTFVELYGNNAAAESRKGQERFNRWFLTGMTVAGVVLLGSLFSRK
Mcl1 Bid PPI = Mcl-1/Bid binding inhibitors, primary screen, biochemical, TR-FRET, 1536-well; Induced myeloid leukemia cell differentiation protein Mcl-1 (Homo sapiens), Q07820; TR-FRET Mcl-1/Bid-Dy647 peptide binding; inhibition, % at 21.7 µM; hit rate 0.97% among 220,000; AID 1021, 2008;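 active = compounds that cut the binding signal by more than half at the single screening dose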;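 also: His-tagged Mcl-1 with europium anti-His antibody binding Bid BH3 peptide; 0% = Mcl-1 plus peptide wells and 100% = peptide-only wells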
GLD-1 RNA inh = GLD-1/TGE RNA complex disruptors, primary screen, biochemical, fluorescence polarization; Female germline-specific tumor suppressor gld-1 (Caenorhabditis elegans), Q17339; purified GLD-1 + fluorescein TGE RNA; inhibition, % at 5.96 µM; hit rate 0.44% among 320,000; AID 2280, 2010;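 active = percent inhibition above a per-plate cutoff, the plate mean of test compounds plus 3 SD, cut at about 30% in these data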;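 also: 0% = DMSO wells with GLD-1 and probe and 100% = wells lacking GLD-1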
MCL1 BIM primary = inhibitors of MCL1 binding to BIM-BH3, primary screen, biochemical, fluorescence polarization; Induced myeloid leukemia cell differentiation protein Mcl-1 (Homo sapiens), Q07820; GST-MCL1 / FITC-Bim-BH3 fluorescence polarization; inhibition, % at 10.9 µM; hit rate 0.68% among 320,000; AID 2057, 2009;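 active = inhibition above the mean inhibition of all tested compounds plus 3 SD, set per campaign, cut at about 40% in these data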;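 also: 0% = DMSO wells and 100% = unlabeled Bim-BH3 peptide control; higher means more loss of mP so more displacement of Bim peptide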
An asterisk follows results filed as active; . = not tested or not shown. Only some compounds are listed: those with a hit (about 2.3% of all), similar ones and a draw of the others.

SMILES	Mcl1-Noxa inh	Mcl-1 Bim block	Bcl-xL primary	Mcl1 Bid PPI	GLD-1 RNA inh	MCL1 BIM primary
COc1ccc(NC(=O)CCNC(=O)c2ccco2)cc1S(=O)(=O)N(C)C	.	.	6.7	.	6.6	-13.3
O=C(COC(=O)c1cc[n+]([O-])cc1)Nc1ccccc1Cl	-6.4	0.0	1.0	87.5*	-0.1	-10.2
Cc1sc(-n2c(C)cc(/C=C3\SC(=S)NC3=O)c2C)c(C#N)c1C	75.5*	0.0	-32.1	-56.3	-31.4	-56.2
O=C(CN1C(=O)NC2(CCCCCCC2)C1=O)N1CCc2ccccc2C1	2.6	0.0	2.9	-3.8	1.8	-3.8
O=C(NCC1CCCO1)c1ccc(Cn2c(=S)[nH]c3ccccc3c2=O)cc1 (stereo unspecified)	81.4*	-2.0	-5.6	-27.1	3.1	-12.1
Oc1ccc(N=Nc2cccc(C(F)(F)F)c2)cc1C=Nc1ccc(N2CCOCC2)cc1	68.8*	3.0	6.5	10.9	3.7	9.2
COc1cc(/C=c2\sc3nc(-c4ccncc4)nn3c2=O)ccc1OC(C)=O	70.4*	-4.0	.	49.9	.	.
Cc1ccc(NC(=O)Cn2nc(-c3ccccc3)nc2-c2ccccc2)c(C)c1	-5.5	-6.0	1.6	-23.9	7.6	-6.1
Cc1cc(N(CCO)CCO)ccc1C(c1ccc(N(CCO)CCO)cc1C)c1ccccc1Cl	101.5*	1.0	10.9	57.2*	6.8	23.4
O=[N+]([O-])c1ccc2c(c1)nnn2-c1ccccc1	.	.	5.8	.	8.8	5.5
COc1cccc(C(=O)Nc2ccc(C(=O)c3ccccc3)cc2)c1	.	.	0.8	.	-1.0	2.4
Cc1ccc(S(=O)(=O)c2nc(-c3ccccc3Cl)oc2N(C)C)cc1	.	.	-3.5	.	3.6	11.0
Cc1ccccc1OCc1ccc(C(=O)N2CC(C)OC(C)C2)o1 (stereo unspecified)	.	.	1.6	.	2.5	1.0
CCCC1(c2ccccc2)NC(=O)N(CC(=O)Nc2ccccc2C(F)(F)F)C1=O (stereo unspecified)	.	.	-1.0	.	7.1	-0.3
CCCOc1ccc(OCCCCNC(C)CC)cc1 (stereo unspecified)	27.7	-2.0	9.7	60.0*	5.6	8.0
COc1ccc(-c2csc(NC(=S)NC(=O)/C=C/c3ccco3)n2)cc1OC	52.1*	-6.0	1.0	69.7*	2.2	-24.0
O=C(NCc1nnc(SCC(=O)N2CCCC2)o1)c1c(F)cccc1Cl	-3.1	-4.0	2.9	-6.1	4.3	8.6
O=C(CN1C(=O)/C(=C/c2cccc(Br)c2)SC1=S)NC1=NCCS1	54.9*	-4.0	4.5	0.0	-4.0	1.2
CC(C)c1ccc(/C=C(\NC(=O)c2ccccc2)C(=O)NCCCn2ccnc2)cc1	.	.	3.5	.	4.2	-0.7
O=C(NCc1cc(C(F)(F)F)ccc1Cl)c1cccc2c1C(=O)c1ccc(N3CCC(Cc4ccccc4)CC3)cc1S2(=O)=O	.	.	.	.	158.8*	.
O=C(c1cccc(C(=O)N2CCN(c3ncccn3)CC2)c1)N1CCN(c2ncccn2)CC1	-15.1	-6.0	0.3	-9.6	3.7	3.4
O=S(=O)(NCc1nnc2c(C(F)(F)F)cc(Cl)cn12)c1ccccc1	.	.	6.8	.	6.2	4.6
COc1ccccc1N1CCN(CC(=O)c2c[nH]c3ccccc23)CC1	-14.5	.	-13.8	-56.8	-5.8	-10.8
NC(=S)n1[nH]c(-c2ccc([N+](=O)[O-])cc2)c(N=Nc2ccc(Cl)cc2)c1=O	73.1*	0.0	.	97.8*	.	.
COCCCNc1nc(CC(C)C)nc2c1nnn2Cc1ccccc1	.	.	1.3	.	6.0	6.9
SMILES	Mcl1-Noxa inh	Mcl-1 Bim block	Bcl-xL primary	Mcl1 Bid PPI	GLD-1 RNA inh	MCL1 BIM primary
O=C(/C=C/c1ccco1)N(Cc1cccc(F)c1)C1CCS(=O)(=O)C1 (stereo unspecified)	.	.	8.8	.	-3.4	3.9
CCN(C[C@H]1N[C@@](CC)(C(=O)OC)[C@H]2C(=O)N(C)C(=O)[C@@H]12)C(=O)c1ccc(C(C)(C)C)cc1	.	.	.	.	-2.8	.
COc1cccc(/C=C2/Oc3ccccc3N(CC(=O)NCC3CCCO3)C2=O)c1 (stereo unspecified)	.	.	3.3	.	1.6	-2.2
Cc1cc(/C=C2\SC(=S)NC2=O)c(C)n1-c1cccc(O)c1	53.3*	.	-42.0	-41.1	-70.5	-78.6
COc1cc(C#CC#CCN2CCCCC2)ccc1O	50.9*	-1.0	0.0	8.3	-5.4	10.3
Cc1ccc(C2C(C(=O)c3cc4ccccc4o3)=C(O)C(=O)N2CCN2CCOCC2)o1 (stereo unspecified)	21.2	-2.0	14.8	51.2*	8.0	9.3
O=C(Nc1ccc(C2=NCCN2)cc1)c1ccc(Cl)c(C(=O)Nc2ccc(C3=NCCN3)cc2)c1	57.2*	.	4.1	-0.5	-4.1	-4.9
CCCCNC(=O)CS(=O)Cc1nc(-c2cccc(C)c2)oc1C (stereo unspecified)	22.9	1.0	-0.8	-11.7	2.2	-0.1
Cc1cccc(NC(=O)CN2C(=O)/C(=C3\SC(=S)N(CC4CCCO4)C3=O)c3ccccc32)c1 (stereo unspecified)	.	.	0.1	.	1.9	3.5
COc1ccc(S(=O)(=O)N2CC(=O)Nc3ccccc32)cc1C	.	.	6.0	.	2.9	8.3
COc1ccc(C(=O)N/N=C/c2c[nH]c3ccccc23)cc1	.	.	3.1	.	-1.0	10.7
COc1ccccc1NC(=O)COc1cc(Br)c(CNCCCN2CCOCC2)cc1OC	43.2	2.0	-3.2	89.0*	0.4	0.8
Clc1cccc(Cl)c1CNc1ccc(N2CCCC2)cc1	67.0*	16.0	9.2	-70.8	-5.5	17.2
CCC(C)C(NS(=O)(=O)c1ccc(C)cc1)C(=O)N1CCOCCOCCOCC1 (stereo unspecified)	.	.	2.0	.	1.4	-7.8
Cc1ccc2nc(-c3ccccc3)cc(C(=O)NCC(c3ccco3)N(C)C)c2c1 (stereo unspecified)	.	.	7.5	.	3.4	2.4
Oc1ccc(Nc2ncnc3c2oc2ccccc23)cc1	.	.	1.4	.	-4.0	6.1
COc1cccc2c1c(NC(=O)Nc1ccc(F)cc1F)nn2C	5.1	.	-3.9	67.0*	0.3	-5.0
O=C(c1ccccc1)N1CCN(C2CCCCCC2)CC1	27.0	-1.0	4.4	66.4*	-14.1	4.3
CCOc1cc2[nH]c(=S)n(Cc3ccc(C(=O)NCC(OC)OC)cc3)c(=O)c2cc1OCC	11.6	-4.0	0.8	-13.3	-0.5	4.7
